Compound activity: PubChem BioAssay, National Center for Advancing Translational Sciences (NCATS)
TDP1 cell noCPT: qHTS for Inhibitors of human tyrosyl-DNA phosphodiesterase 1 (TDP1): qHTS in cells in absence of CPT | actives 15% (n = 420,000) | DT40 Tdp1-/- hTDP1 cells, no CPT, ATP luminescence, 48 h | AID 686978, 2013 | Potency, µM (doses to about 46.2 µM), for inactives: at the highest dose activity change, negative = growth inhibition, usual class: inhibitors; note: potency is the fitted concentration of half-maximal effect; nearly all actives have a fitted effect of over 55% in size
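Stably hTDP1-transfected Tdp1-null chicken DT40 cells were treated with library compounds minus camptothecin and grown for at least 48 hr at 37 °C, after which cellular ATP was quantified by luminescence.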
TDP1 block: blocks human tyrosyl-DNA phosphodiesterase 1. Q9NUW8. recombinant TDP1, AlphaScreen DNA substrate cleavage. Potency, µM (doses to about 130 µM), inactives show at the highest dose activity change, negative = inhibition, hits mostly inhibitors. actives 0.28% (n = 350,000). AID 485290; note: potency is the fitted concentration of half-maximal effect; nearly all actives have a fitted effect of over 40% in size
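Tdp1 1 nM final; 15 min RT w/ cpd; substrate 15 nM, 5 min; beads 10 ug/ml, 10 min; AlphaScreen read. Neg ctrl: no enzyme.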
CtBP-E1A blk: inhibitors of CtBP/E1A interaction; AlphaScreen GST-E1A/His-CtBP binding, 1536-well; hits give low values; activity change, % (test concentration not listed); actives 0.49% (n = 340,000); AID 651724; in the data active = activity change below about -65%; inconclusive = mostly about -30% to -63%
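In 5 uL wells, 23 nL compound meets equimolar GST-E1A and His-CtBP (5X stock 125 nM each) for 2 h, 37 °C. Beads (5X, 50 ug/mL) then 1 h, 37 °C, dark.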
IL-1B inflam inh: blocks inflammasome-driven IL-1 beta release | THP-1 LPS/ATP IL-1B secretion, AlphaLISA, 16 h; hits give low values | activity change, % at 57.5 µM | actives 4.7% (n = 360,000) | AID 743279; in the data active = activity change below about -50%; inconclusive = mostly about -30% to -49%
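THP-1 cells pretreated 1 hr with compounds (up to 57.5 uM final), then stimulated with LPS (250 ng/mL final) plus ATP (1.25 mM final); secreted IL-1B measured by AlphaLISA after 16 hr, decreased signal indicating inhibition.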
Six1-Eya2 inh: blocks human Six1 binding to Eya2 | Q15475+O00167 | AlphaScreen GST-Six1/His-Eya2 binding, biochemical; hits give low values | activity change, % (concentration not given with the values) | actives 0.56% (n = 360,000); in the data active = activity change below about -65%; inconclusive = mostly about -30% to -63%
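Compounds are tested against tagged Six1 and Eya2 proteins bridged by glutathione donor and nickel acceptor beads; after a one-hour incubation at 37 °C without light, AlphaScreen emission is recorded.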
DT40 TDP1 CPT: growth inhibition of DT40 Tdp1-/-;hTDP1 cells with camptothecin (screen for TDP1 inhibitors). chicken DT40 Tdp1-/-;hTDP1 cells + 20 nM CPT, ATP luminescence, 48 h. Potency, µM (highest dose often 46.2 µM), for the others: at the highest dose activity change, negative = growth inhibition, hits mostly inhibitors. actives 12% (n = 420,000). AID 686979; note: potency is the fitted concentration of half-maximal effect; nearly all actives have a fitted effect of over 55% in size
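Chicken DT40 Tdp1-/- cells stably complemented with human TDP1 were seeded at 400 cells/well in medium containing 20 nM camptothecin, exposed to pin-transferred compounds, and grown at 37 °C for at least 48 hr. Viability was read as ATP luminescence.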
The depositor's hits bear a star; i = inactive; u = inconclusive; x = no result shown. The list is not random: actives were taken first. Their share in the collection is about 18%. Unless noted, calls come from the whole dose curve; as a rule, active = well fitted curve in the direction sought with a large enough effect; inconclusive = small, poorly fitted or top-dose-only effect, or another doubt; inactive = no such curve, though single readings can be large; an effect the other way counts as inactive or inconclusive. % is set by controls: 0 for no effect and ±100 for the full control effect.

SMILES | TDP1 cell noCPT | TDP1 block | CtBP-E1A blk | IL-1B inflam inh | Six1-Eya2 inh | DT40 TDP1 CPT
C#CCNC(=O)C1=C[C@@H](c2ccc(C#C)cc2)[C@H](CCCO)[C@@H](OCC)O1 | -22.4% | 3.8% | 0.4 | 1.1 | -0.5 | -24.2%
COc1ccccc1-n1nnnc1SCC(=O)NCC1(N2CCOCC2)CCCCC1 | -20.2% | 1.7% | 0.8 | -10.9 | 3.7 | u
CN(CC(=O)Nc1cccc(F)c1)C(=O)c1ccc(OCc2cn3ccccc3n2)cc1 | 14.6µM* | -17.8% | x | -1.8 | -7.4 | u
COc1ccc(-c2cn3nc(N4CCC(C(=O)Nc5ccc(C)cc5)CC4)sc3n2)cc1 | 20.6µM* | 3.7% | x | x | x | u
CN1C[C@@H]2C(c3ccc(C(F)(F)F)cc3)C3(c4ccc(C#N)cc4)CC2(C3)[C@H]1c1ccccc1 (stereo partly specified) | 23.1µM* | 6.3% | u | 2.6 | -12.9 | 10.3µM*
CCc1nc2ccc(C(=O)Nc3cccc(NS(C)(=O)=O)c3)cn2c1N(C=O)CCC(C)C | u | x | 2.8 | -23.0 | 0.5 | u
COc1ccc(/C(N)=N/OC(=O)Cc2ccc(OC)c(OC)c2)cc1 | u | 7.3% | 10.4 | -77.8* | 1.3 | u
COc1ccc(S(=O)(=O)N2CCc3ccccc32)cc1[N+](=O)[O-] | u | x | -11.5 | -1.6 | -0.6 | 23.1µM*
CCn1cc(C(=O)N2CCN(C(=O)c3ccco3)CC2)c2cc(OC)c(OC)cc2c1=O | -11.7% | 1.1% | 5.8 | -20.9 | 0.1 | -2.5%
O=S1(=O)CCOC[C@H](c2ccccc2)N1Cc1ccccc1F | u | x | -23.7 | 21.5 | 18.9 | u
O=C1CC(N2CCN(c3ccc(S(=O)(=O)N4CCCC4)cc3)CC2)C(=O)N1c1ccc(F)cc1 (stereo unspecified) | -1.9% | 8.8% | 3.7 | 6.7 | 5.1 | 7.4%
S=c1nc(-c2ccccc2)oc2c1CCCC2 | 25.9µM* | -7.7% | 24.1 | 14.3 | 17.5 | u
COc1ccc(C2CC(=O)c3cnc(NC(=O)c4ccco4)nc3C2)cc1 (stereo unspecified) | -20.1% | 5.4% | 6.0 | i | 0.0 | -6.9%
Cc1ccc(S(=O)(=O)NC2=NCN(C3CCN(Cc4ccccc4)CC3)CN2)cc1 | -33.4% | 6.0% | 9.6 | -11.8 | 8.0 | -15.0%
Cc1c(N2C(=O)CSC2c2ccc([N+](=O)[O-])cc2)c(=O)n(-c2ccccc2)n1C (stereo unspecified) | -6.8% | 4.2% | 8.0 | 6.4 | 4.5 | u
O=C(c1cc(-c2ccccc2)nc2ccccc12)N1CCOCC1 | -7.6% | 0.0% | 0.0 | 15.0 | 2.2 | 3.4%
CC1=N/C(=C\c2ccc(OC(C)C)cc2)C(=O)N1c1ccc(C(=O)O)cc1 | -13.0% | -2.7% | 1.1 | -20.5 | 9.4 | u
COc1cc(OC)c(OC)cc1/C=N/Nc1nc2ccccc2[nH]1 | -21.6% | 0.0% | x | 0.0 | -0.3 | 2.5%
C=CCNc1nc(C2(C)CC3(CC(C)OC3=O)C(=O)O2)cs1 (stereo unspecified) | -16.2% | 6.2% | -0.5 | 3.9 | 7.7 | -22.9%
Cc1cccc(NC(=S)/N=C(\N)Nc2nc(C)c3ccccc3n2)c1 | u | -4.3% | u | -26.8 | u | 18.4µM*
CCOC(=O)C(NC(C)=O)C(=O)Nc1ccc(C(C)(C)C)cc1 (stereo unspecified) | 1.8% | 8.1% | 16.9 | 51.0 | -2.9 | 27.6%
COc1ccc(-c2cnc3c(NC(C)=O)cc(-c4cc(F)ccc4OC)cn23)cc1OC | 5.8µM* | x | -4.0 | -2.0 | 5.7 | 5.17µM*
CC(C(=O)NCc1ccc(Cl)cc1)n1ccc2cc(S(=O)(=O)N3CCCCCC3)ccc21 (stereo unspecified) | 18.4µM* | 0.0% | x | x | x | u
Cn1c(=O)c2c(-c3ccccc3)n(-c3ccccc3F)cc2n(C)c1=O | 13µM* | x | -8.1 | -12.0 | 7.3 | 14.6µM*
CCN(CC)S(=O)(=O)c1ccc(C)c(NC(=S)NC2CCCCC2)c1 | 14.6µM* | 3.6% | -6.4 | 24.1 | -0.8 | u
O=C(CSc1ccccc1)Nc1ccc(-c2nc3ccccc3[nH]2)cc1 | 10.3µM* | -4.1% | -19.4 | 1.8 | u | 23.1µM*
